The sample as a whole holds a higher share of hits than the screen did.
ALOX12 inh – ALOX12 (human) lipoxygenase inhibition; Potency, µM (series often up to 108 µM), actives largely listed as inhibitors; purified 12hLO, xylenol orange hydroperoxide absorbance; P18054; AID 1671190; 580,000 tested, 1.1% active
Target sequence (P18054 whole entry, looked up): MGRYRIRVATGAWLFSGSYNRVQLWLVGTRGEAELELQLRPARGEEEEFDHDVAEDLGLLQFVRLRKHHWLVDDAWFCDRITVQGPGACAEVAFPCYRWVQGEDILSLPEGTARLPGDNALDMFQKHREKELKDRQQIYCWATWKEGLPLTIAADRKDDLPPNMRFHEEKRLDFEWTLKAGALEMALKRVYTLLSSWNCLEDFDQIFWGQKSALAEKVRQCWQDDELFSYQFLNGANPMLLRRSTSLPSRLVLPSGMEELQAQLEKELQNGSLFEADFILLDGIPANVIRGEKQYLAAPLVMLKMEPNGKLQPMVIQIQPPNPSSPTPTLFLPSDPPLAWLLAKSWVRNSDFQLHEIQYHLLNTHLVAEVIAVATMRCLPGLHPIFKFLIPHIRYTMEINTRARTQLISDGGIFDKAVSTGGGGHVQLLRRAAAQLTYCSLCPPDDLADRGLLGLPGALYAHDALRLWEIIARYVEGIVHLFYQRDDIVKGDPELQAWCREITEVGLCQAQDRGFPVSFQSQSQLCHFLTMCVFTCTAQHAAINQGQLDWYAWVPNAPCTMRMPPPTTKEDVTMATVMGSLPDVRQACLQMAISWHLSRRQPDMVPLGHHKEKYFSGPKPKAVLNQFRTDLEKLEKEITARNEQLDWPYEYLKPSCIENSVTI
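Purified human 12hLO (150 nM final) in 25 mM Hepes, 0.01% Triton X-100, pH 7.0 was preincubated 15 min at room temperature with compound. Then 40 uM arachidonic acid was added, 30 min. Hydroperoxide was read by Fe-XO absorbance ratio 573/405 nm.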
TDP1 cell CPT – growth inhibition of DT40 Tdp1-/-;hTDP1 cells with camptothecin (screen for TDP1 inhibitors) | chicken DT40 Tdp1-/-;hTDP1 cells + 20 nM CPT, ATP luminescence, 48 h | Potency, µM (series often up to 46.2 µM), most hits filed as inhibitors | 420,000 tested, 12% active; further: nearly all actives have a fitted effect of over 55% in size
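Cell growth measured by CellTiter-Glo luminescence after a minimum 48 h, 37 C compound exposure with 20 nM CPT in Tdp1-knockout DT40 cells stably expressing hTDP1, seeded 400/well; qHTS titration format.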
HT1080-NT tox – kills 2HG-producing HT-1080-NT fibrosarcoma cells | AID 686970 | Potency, µM (highest dose often 46.1 µM), most hits filed as cytotoxic | HT-1080-NT fibrosarcoma viability, CellTiter-Glo ATP luminescence, 48 h | 360,000 tested, 1.6% active;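 further: NT is the 2HG producing partner of a matched IDH1 knockdown line; nearly all actives have a fitted effect of over 55% in size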
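Read-out is CellTiter-Glo luminescence after 10 minutes at room temperature, following 48 hours' compound treatment of HT-1080-NT cells (750 cells/well, RPMI, 5% FBS, 37 degrees C).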
HT1080 IDH1KD tx – kills HT-1080 cells with IDH1 knockdown | Potency, µM (titrated, usually from 46.1 µM), usual class: cytotoxic | HT-1080 IDH1 knockdown viability, ATP luminescence, 48 h | 360,000 tested, 2% active
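Assay cells: HT-1080 with IDH1 knockdown, 750 per well, RPMI/5% FBS. Exposure: 48 h at 37 °C following 2 h pre-incubation. Read: CellTiter-Glo luminescence; fitted concentration-response, curve class assigned.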
IL1B secr inh – blocks inflammasome-driven IL-1 beta release; THP-1 LPS/ATP IL-1B secretion, AlphaLISA, 16 h; hits give low values; activity change, % at 57.5 µM; 360,000 tested, 4.7% active; AID 743279; in the data active means activity change below about -50%; inconclusive means mostly about -30% to -49%
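THP-1 cells pretreated 1 hr with compounds (up to 57.5 uM final), then stimulated with LPS (250 ng/mL final) plus ATP (1.25 mM final); secreted IL-1B measured by AlphaLISA after 16 hr, decreased signal indicating inhibition.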
TDP1 cell noCPT – qHTS for Inhibitors of human tyrosyl-DNA phosphodiesterase 1 (TDP1): qHTS in cells in absence of CPT; AID 686978, 2013; Potency, µM (series often up to 46.2 µM), most hits filed as inhibitors; DT40 Tdp1-/- hTDP1 cells, no CPT, ATP luminescence, 48 h; 420,000 tested, 15% active; further: nearly all actives have a fitted effect of over 55% in size
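Growth kinetics read by CellTiter-Glo luminescence after ≥48 hr at 37 °C. Cells: DT40 Tdp1-/- stably carrying human TDP1, 400 per well, compound exposure in the absence of CPT (DMSO vehicle).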
A number is an active result; n = inactive; u = inconclusive; x = no result given. Unless noted, the call rests on the fitted dose curve; in most records, active means well fitted curve in the direction sought with a large enough effect; inconclusive means small, poorly fitted or top-dose-only effect, or another doubt; inactive means no such curve, though single readings can be large; an effect the other way counts as inactive or inconclusive.

SMILES	ALOX12 inh	TDP1 cell CPT	HT1080-NT tox	HT1080 IDH1KD tx	IL1B secr inh	TDP1 cell noCPT
Cc1ccc(C)c(N2CCN(S(=O)(=O)c3c(C)[nH]c(C)c3C(=O)N3CCCCC3)CC2)c1	n	u	n	n	n	u
O=C(c1cnc2n[nH]c(-c3ccccc3)c2n1)N1CCN(c2ccccn2)CC1	n	x	x	x	x	x
CSc1nc(=S)c2[nH]c(=S)[nH]c2[nH]1	n	n	n	n	n	n
CCOC(=O)N1CCC(n2c(SCC(=O)Nc3ccccc3OC)nc3ccccc3c2=O)CC1	n	u	n	n	n	u
CCOC(=O)CSC1=NC(=O)CS1	n	10.3µM	n	n	n	u
Cc1ccccc1OCc1nc(-c2ccc(NC(=O)c3ccco3)cc2)no1	n	u	n	n	n	23µM
CCCN1CC2(CCN(Cc3cn[nH]c3C(=O)O)CC2)CC1C(=O)O (stereo not drawn)	n	x	x	x	x	x
COc1cc(Cc2ccc(N)c(OC)c2)ccc1N	n	u	n	n	n	n
CCN(CC)CC(O)CN1c2ccccc2Sc2ccccc21 (stereo not drawn)	x	u	n	n	-68.4	u
CCOC(=O)c1c(CSc2ccccc2)oc2cc(Br)c(O)c(CN(C)C)c12	n	16.4µM	n	n	n	u
CN(C)C(=O)C1CCC(=O)N1Cc1cccs1 (stereo not drawn)	n	n	n	n	n	n
CCOC(=O)C1=C[C@@H](C(C)(C)C)N(S(=O)(=O)c2ccc(C)cc2)[C@H]1c1cccc(Cl)c1	n	15µM	u	18µM	n	13µM
CC(C)(C)C1CCC(=O)N(CCSc2ccccc2)CC1 (stereo not drawn)	n	u	n	n	n	u
C=CCn1c(N2CCN(c3ccc(OC)cc3)CC2)nc2c1c(=O)n(C)c(=O)n2C	n	21µM	n	n	n	18µM
CCc1ccc(NC(=O)CSc2ccc(-c3ccccn3)nn2)cc1	n	u	u	n	n	23.1µM
Cc1ccc2c(c1)N(C(=O)CCC(=O)NC1CCCCCC1)CC(C)O2 (stereo not drawn)	n	u	n	n	n	u
NC1=C(Cl)C(=O)c2ccccc2C1=O	u	5.2µM	u	u	n	4.6µM
CC(=O)c1c(CC(=O)O)[nH]n(-c2nc3ccccc3s2)c1=O	u	u	10µM	10µM	n	u
Cc1cccc(Oc2coc3cc(OCc4ccc(F)cc4)ccc3c2=O)c1	n	x	x	x	x	x
Cn1nnnc1SC(C(=O)Nc1cccc(C(F)(F)F)c1)c1ccccc1 (stereo not drawn)	n	n	n	n	-72	n
Cc1ccc(C(C)C)c(OCC(O)Cn2cnc3c2c(=O)n(C)c(=O)n3C)c1 (stereo not drawn)	n	x	x	x	x	x
Cc1ccc2cc(CN(CCN3CCOCC3)Cc3nnnn3Cc3ccco3)c(=O)[nH]c2c1C	n	u	n	n	n	n
Cn1c(=O)[nH]c(=O)c2[nH]c(N(Cc3ccccc3)Cc3ccccc3)nc21	n	u	u	u	n	14.6µM
Cc1noc(C)c1CC(=O)N(C)C1CCc2nnc(C)n2CC1 (stereo not drawn)	n	x	x	x	x	x
Fc1ccccc1-c1nc(NC2CCCC2)c2ccccc2n1	u	n	u	n	-53.3	n
SMILES	ALOX12 inh	TDP1 cell CPT	HT1080-NT tox	HT1080 IDH1KD tx	IL1B secr inh	TDP1 cell noCPT
Cc1cc(C(=O)CN2C(=O)NC(c3ccccc3)(c3ccccc3)C2=O)c(C)n1Cc1ccco1	n	u	n	n	n	23µM
CC(C)NC(NC(=O)/C=C/c1ccccc1)C(Cl)(Cl)Cl (stereo not drawn)	n	n	n	n	n	u
O=C(Nc1cccc(C(F)(F)F)c1)N(Cc1ccc(Cl)cc1)CC(O)C(F)(F)F (stereo not drawn)	n	u	16.4µM	18.4µM	n	u
N#CC1(NC(=O)CSc2nc(-c3cccs3)nc3ccccc23)CCCC1	n	x	x	x	x	x
CSCC(=O)N[C@H]1CCN2C(=O)c3cc(-c4ccc(SC)cc4)ccc3NC(=O)[C@H]12	n	x	x	x	x	x
COc1ccc(OC)c(NC(=O)CC2SC(=Nc3ccc(F)cc3)N(CCC3=CCCCC3)C2=O)c1 (stereo not drawn)	n	u	n	n	n	u
Cc1cnc(CN(C)C(=O)CC(c2ccccc2)c2ccc3c(c2)OCO3)[nH]1 (stereo not drawn)	n	x	x	x	x	x
COC(=O)CSc1[nH]c2ccc(F)cc2c1[N+](=O)[O-]	u	20.6µM	n	n	n	u
COc1ccc(CCNC(=O)CCCCCn2c(=O)[nH]c3cc(OC)c(OC)cc3c2=O)cc1OC	n	n	x	x	x	u
CC1=C(C(=O)OC(C)C)C(c2ccccc2Cl)CC(=O)N1Cc1cccc(F)c1 (stereo not drawn)	n	x	x	x	x	x
CCSc1ccccc1C(=O)n1nnc2ccccc21	n	13µM	u	u	n	u
CN(C)CCCN(C(=O)c1ccco1)c1nc(-c2ccc(Cl)cc2)cs1	u	u	n	n	-54	u
CCOC(=O)CNC(c1ccccc1)c1cc(Br)ccc1NC(=O)CCN1CCOCC1 (stereo not drawn)	u	2.1µM	n	n	u	0.82µM
Cc1cccc(CNC(=O)C2(c3ccc(NS(C)(=O)=O)cc3)CCC2)c1	n	x	x	x	x	x
COc1cc(OC)cc(C(=O)N[C@@H]2CN(C3CCOCC3)C[C@H]2CN(C)C)c1	n	x	x	x	x	x
NC(=O)c1ccc(NC(=O)CSc2nc3ncccc3[nH]2)cc1	n	x	x	x	x	x
